Source: PubChem (National Center for Advancing Translational Sciences (NCATS))
TDP1 cell noCPT: qHTS for Inhibitors of human tyrosyl-DNA phosphodiesterase 1 (TDP1): qHTS in cells in absence of CPT | DT40 Tdp1-/- hTDP1 cells, no CPT, ATP luminescence, 48 h | Potency, µM (titrated, usually from 46.2 µM), for inactives: top-dose activity change, negative = growth inhibition, hits mostly inhibitors | 420,000 tested, 15% active; further: on the % scale 0 is the no-effect control and ±100 the full control effect; nearly all actives have a fitted effect of over 55% in size
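Growth kinetics read by CellTiter-Glo luminescence after ≥48 hr at 37 °C. Cells: DT40 Tdp1-/- stably carrying human TDP1, 400 per well, compound exposure in the absence of CPT (DMSO vehicle).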
ATXN2 expr inh: ATXN2 expression inhibition; HEK-293 ATXN2-luciferase reporter, luminescence, 24 h; Potency, µM (doses to about 57 µM), inactives show at the top dose activity change, negative = inhibition, actives largely listed as inhibitors; 360,000 tested, 0.72% active; further: on the % scale 0 is the no-effect control and ±100 the full control effect; nearly all actives have a fitted effect of over 55% in size
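qHTS (up to 57 uM final) was run with 24 h compound exposure of reporter cells at 37 °C. Each well was multiplexed: SteadyGlo luminescence measured ATXN2-luciferase expression after a fluorogenic Gly-Phe-AFC viability readout (25 uM final).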
TDP1 cell CPT: growth inhibition of DT40 Tdp1-/-;hTDP1 cells with camptothecin (screen for TDP1 inhibitors); chicken DT40 Tdp1-/-;hTDP1 cells + 20 nM CPT, ATP luminescence, 48 h; Potency, µM (titrated, usually from 46.2 µM), for the others: top-dose activity change, negative = growth inhibition, hits mostly inhibitors; 420,000 tested, 12% active; further: on the % scale 0 is the no-effect control and ±100 the full control effect; nearly all actives have a fitted effect of over 55% in size
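Cell growth measured by CellTiter-Glo luminescence after a minimum 48 h, 37 C compound exposure with 20 nM CPT in Tdp1-knockout DT40 cells stably expressing hTDP1, seeded 400/well; qHTS titration format.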
TGFb inhibitor: inhibitors of TGF-b signaling; HepG2 CAGA-GFP TGF-b/SMAD3 reporter, GFP fluorescence, 18 h; TGF-beta stimulated, 500 pg/mL final; 410,000 tested, 1.2% active; Potency, µM (highest dose often 46.1 µM), for the others: at the top dose activity, negative = inhibition, most hits filed as inhibitors; further: on the % scale 0 is the no-effect control and ±100 the full control effect; nearly all actives have a fitted effect of over 65% in size
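Using HEPG2 CAGA-GFP reporter cells at 1000 cells/well, we pinned test compounds, stimulated with recombinant TGF-beta (500 pg/mL final) and measured total well GFP after 18 h.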
ATXN viability: cell viability loss in ATXN counter-screen. S2 cells (HEK-293 line with an ATXN2-luciferase reporter) viability, CellTiter-Fluor protease fluorescence, 24 h. 400,000 tested, 0.49% active. AID 651635. Potency, µM (series often up to 56.7 µM), hits mostly cytotoxic; further: nearly all actives have a fitted effect of over 40% in size
HepG2 tox: counter-screen for TGF-b inhibitors: cytotoxicity in HepG2 cells; 410,000 tested, 0.76% active; Potency, µM (doses to about 46.1 µM), for the others: top-dose activity change, negative = cytotoxicity, usual class: cytotoxic; HepG2 CAGA-GFP viability, ATP luminescence, 18 h; AID 588856
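HepG2 CAGA-GFP cells (1000/well, DMEM with 1% FBS) received compound, then TGF-beta at 500 pg/mL final, and were incubated 18 hours at 37 degrees C. Viability was read by CellTiter-Glo luminescence. Media-only wells were set as complete cell-killing and DMSO as no toxicity.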
* = called active by the depositor; i = inactive; ? = inconclusive; . = no result shown; [ ] = another dose, or the depositor's remark. An excerpt weighted towards active compounds, which were near 17% of everything screened. The call rests on the fitted dose curve; in most records, active means well fitted curve in the direction sought with a large enough effect; inconclusive means small, poorly fitted or top-dose-only effect, or another doubt; inactive means no such curve, though single readings can be large; an effect the other way counts as inactive or inconclusive. Potency means the concentration at half of the fitted maximal effect.

SMILES | TDP1 cell noCPT | ATXN2 expr inh | TDP1 cell CPT | TGFb inhibitor | ATXN viability | HepG2 tox
O=C(NC(=C(Cl)Cl)S(=O)(=O)c1ccc(Cl)cc1)c1ccccc1 | 9.2µM* | ? | 6.51µM* | ? | ? | -38.2%
CCOC(=O)C1CCCN(C(=O)c2cc3c(Cl)nc4ccccc4c3s2)C1 (centres undefined) | 18.4µM* | 14.1µM* | ? | -24.2% | ? | -39.1%
O=C(NCc1ccccc1)[C@H](Cc1ccccc1)NC(=O)[C@@H]1O[C@@H]1C(=O)NCCc1ccc(O)cc1 | . | 2.1% | . | . | . | .
CCC(=O)Nc1c(-c2ccccc2Cl)c(=O)c2ccccc2n1C | -10.6% | . | -13.7% | -0.7% | i | -16.7%
CCOC(=O)c1c(NC(=O)CSc2n[nH]c(N)n2)sc(CC)c1C | -2.1% | -17.3% | -18.2% | ? | i | -39.1%
COc1ccccc1Cc1c(-c2ccc(OC)c(OC)c2)nc2c3ccccc3ccn12 | 23.1µM* | ? | ? | -57.4% | . | -13.3%
Cc1ccc(/C=N/Nc2ccc(C(=O)O)cc2)s1 | -25.8% | 0.947µM* | 2.9% | -7.2% | i | -56.8%
CC1CCN(c2nc3ccccn3c(=O)c2C=O)CC1 | 0.0% | 0.3% | -13.0% | -0.1% | i | 3.3%
CCOC(=O)C(Sc1nnc2c3ccccc3n(CC)c2n1)C(=O)OCC | ? | -20.0% | -17.3% | -22.6% | i | -10.5%
CC[C@@H](C)CCCCC(=O)N[C@@H](CCNCS(=O)(=O)O)C(=O)N[C@H](C(=O)N[C@@H](CCNCS(=O)(=O)O)C(=O)N[C@H]1CCNC(=O)[C@H]([C@@H](C)O)NC(=O)[C@H](CCNCS(=O)(=O)O)NC(=O)[C@H](CCNCS(=O)(=O)O)NC(=O)[C@H](CC(C)C)NC(=O)[C@@H](CC(C)C)NC(=O)[C@H](CCNCS(=O)(=O)O)NC1=O)[C@@H](C)O | 9.44µM* | . | ? | . | . | .
O=C(O)c1ccc(NS(=O)(=O)c2cc(C(=O)O)ccc2Br)cc1 | -17.7% | -21.5% | 3.3% | -9.6% | i | -1.8%
C#CCN(C(=O)c1ccc(OC2CCN(C(=O)CCOC)CC2)cc1)C1CCCCC1 | ? | -9.3% | 23.1µM* | -29.8% | i | -14.7%
CC(C)OC(=O)c1cc(C(=O)OC(C)C)cc([N+](=O)[O-])c1 | -6.5%[92.5 µM] | -15.8%[116 µM] | 5.0%[92.5 µM] | . | i | .
Fc1ccc(-n2cc(-c3ccccc3)[n+]3c2SCC3)cc1 | ? | . | -29.7% | -10.1% | ? | -6.4%
CCCCCC[n+]1c(-c2ccc(Cl)cc2Cl)csc1Nc1ccccc1 | 23.1µM* | 5.7% | ? | 5.4% | i | -1.9%
Cc1ccc(C)c2[nH]c(=O)c(CN(CCN3CCCC3)C(=O)Nc3cccc(Cl)c3)cc12 | 18.4µM* | ? | 23.1µM* | ? | i | -40.1%
Cc1cn(C2CCCCC2)c(=O)[nH]c1=O | 5.8% | 2.0% | -3.8% | 7.0% | i | -9.0%
CC(C)[C@@H]1Cc2[nH]n(C)c(=O)c2[C@H](c2ccc(F)cc2)O1 | -1.1% | -5.2% | 3.2% | . | i | .
NC1=NC(c2cccc(Cl)c2)n2c(nc3ccccc32)N1 (centres undefined) | -21.4% | . | 3.0% | 2.9% | . | -3.8%
O=[N+]([O-])c1ccc(Oc2ccc(S(=O)(=O)N3CCOCC3)cn2)cc1 | -26.3% | -5.9% | -7.8% | -13.6% | i | -1.7%
CC(C)OC(=O)C(C(=O)OC(C)C)=C1SC=CS1 | ? | 1.5% | ? | . | i | .
CN1CCc2c(sc(NC(=O)c3ccc(S(=O)(=O)N4CCCCCC4)cc3)c2C(N)=O)C1 | 11.6µM* | ? | 18.4µM* | -1.4% | . | -20.3%
O=S(=O)(NCc1ccc(Cl)cc1)c1ccc(N2CCCCS2(=O)=O)cc1 | 8.2µM* | -22.3% | 11.6µM* | ? | i | -24.3%
COc1ccc(-c2nc3c4ccccc4ccn3c2Cc2ccccc2)cc1OC | 16.4µM* | 17.0% | ? | ? | . | -54.3%
CCCOc1cccn2c(N(C=O)Cc3ccc(OC)cc3)c(CC)nc12 | ? | 3.7% | 16.4µM* | -23.5% | i | 0.7%
SMILES | TDP1 cell noCPT | ATXN2 expr inh | TDP1 cell CPT | TGFb inhibitor | ATXN viability | HepG2 tox
CCN(CC)c1nc(-c2ccccn2)nc(-c2ccccc2)c1C#N | 3.26µM* | 4.47µM* | 18.4µM* | ? | ? | -36.4%
O=C(CSc1nnnn1-c1ccccc1)Nc1ccccc1 | 1.5% | . | -1.2% | -0.5% | ? | -8.8%
O=Cc1ccc(OCC(=O)NC(=O)NC2CCCCC2)cc1 | ? | -1.8% | ? | -0.6% | i | -15.7%
COc1ccc(C2c3c(-c4ccccc4O)n[nH]c3C(=O)N2Cc2ccco2)cc1 (centres undefined) | ? | -0.9% | ? | ? | ? | -21.0%
CCCN1CCC(NC(=O)C2CC=CCC2C(=O)O)CC1 (centres undefined) | 24.6% | -3.1% | -17.0% | -12.2% | i | 1.8%
Cc1sc(NC(=O)c2ccccc2)c(C(=O)c2ccccc2)c1C | ? | -6.6% | ? | -22.2% | i | -1.4%
CCc1ccc(NC(=O)c2cc(-c3ccc4c(c3)OCO4)on2)cc1 | -10.4% | -9.7% | -21.1% | 0.4% | i | 2.7%
COc1ccccc1CNC(=O)C1CCCN(c2nc3ccccc3n3cccc23)C1 (centres undefined) | 13µM* | . | ? | -8.6% | . | -23.5%
CC(C)(C)c1ccc(/C=C(\C#N)C(=O)NC2CC2)cc1 | ? | 16.2% | 3.4% | 7.7% | i | -23.6%
O[C@H]1CN(CC2CCCCC2)[C@@H](c2ccc(Cl)cc2)C[C@@H]1n1cc(-c2ccc(F)cc2)nn1 | 20.6µM* | ? | ? | -1.0% | ? | -15.8%
CCCCC1(CO)C(=O)N(c2ccccc2)N(c2ccccc2)C1=O | ? | -4.6% | ? | -13.2% | i | -24.8%
CCOC(=O)c1ccccc1NC(=O)CN1C(=O)CCS(=O)(=O)c2ccccc21 | 20.6µM* | 7.5% | 23.1µM* | -5.1% | i | 0.2%
COc1ccc(OCC(O)Cn2c(N3CCCCC3)nc3c2c(=O)n(C)c(=O)n3C)cc1 (centres undefined) | 16.4µM* | -9.9% | ? | 2.3% | i | -3.1%
Cc1c(CCOC(=O)C23CC4CC(CC(C)(C4)C2)C3)sc[n+]1Cc1ccccc1 | 2.91µM* | -31.0% | 4.11µM* | ? | i | -38.1%
COC(=O)c1ccc(-c2ccc([C@H]3[C@H]4C=CC[C@@H](C)[C@@H]4C(=O)N3Cc3ccccc3)c(F)c2)cc1 | 3.26µM* | -9.1% | 6.51µM* | ? | i | -11.1%
COc1ccc2c(c1)c1c(c(=O)n(CCc3ccccc3)c(=O)n1Cc1cccc(C)c1)n2C | -22.0% | -4.4% | 9.5% | 12.6% | i | 11.7%
Cc1cc(Nc2ccccc2Cl)c2ccccc2n1 | 13µM* | ? | 23.1µM* | ? | i | -29.3%
